The values that follow come from PubChem BioAssay AID588592 (Sanford-Burnham Center for Chemical Genomics, 2011).

The other results are listed elsewhere or left out. Active and inactive are the calls of the source. No rule for the calls is given here.

This assay can be described thus: fluorescence interference of Apaf-1 activator hits, dose response, artefact control for Apaf-1 activator project (AID 588592). The following applies: fluorescence interference counterscreen, Apaf-1 activator assay. In general terms: The purpose of a counterscreen is to sort out artefacts and off-target activity.
As a reminder, the EC50 is the concentration giving half of the maximal effect. Consider `C=C(C)C(=O)Nc1cccc(C2=NOC3(C2)C[C@H](C(N)=O)N(C(=O)C(c2ccccc2)c2ccccc2)C3)c1` (some centres undefined), for which the EC50 was > 100 µM (inactive).
In the case of `C=CC1=C(C(=O)O)N2C(=O)[C@@H](NC(=O)/C(=N\OCC(=O)O)c3csc(N)n3)[C@H]2SC1`, the EC50 is > 100 µM (inactive).
For the compound `CCN(CC)CCOc1ccc2c(c1)C(=NNC(=O)c1ccccn1)c1cc(OCCN(CC)CC)ccc1-2`, the EC50 is > 100 µM (inactive).
Turning to `C=CC1=C(C(=O)O)N2C(=O)[C@@H](NC(=O)/C(=N/OCC(=O)O)c3csc(N)n3)[C@H]2SC1`, the EC50 was > 100 µM (inactive).
